Data: the supplement of paper PMC10849652
Targets with a hit are over-represented here; the source holds about 7,900 in all. About 0.6% of all pairs of compound and target were hits.

Assays:
Assay in all cases: log2 fold change, soluble protein after heating vs DMSO (PISA); higher = thermal stabilisation; K562 cells, 10 uM, 30 min; active = over 0.2 and 3.5 SD of the protein, either way, in both replicates (recomputed)
erlotinib = compound: C#Cc1cccc(Nc2ncnc3cc(OCCOC)c(OCCOC)cc23)c1 [erlotinib]
Method in brief: (§1)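 K562 cells at 2×10^6 cells/mL were treated with 10 μM compound for 30 min. Aliquots were heated for 3 min across 48°C-58°C, pooled, and extracted in PBS with 0.5% NP-40 at 4°C; soluble protein was the supernatant after 21,000xg for 90 min. Soluble protein was quantified by TMTpro 16plex LC-MS/MS with channel sums equalised, and reported as log2 fold change in thermal stability against DMSO controls, with values from duplicates.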

[1] = compound: C/C(=N\NC(=O)C1=CC(=CC=C1)S(=O)(=O)N2CCOCC2)/C3=C(C=CC(=C3)Cl)O
Method in brief: as §1

[2] = compound: C1=CC(=C(C=C1Cl)C2=NC3=NC=CN=C3C(=N2)NC4=CC=NC=C4)F
Method in brief: as §1

[3] = compound: C1=CC(=CC=C1C2=NC3=C(N2)C=C(C=C3)C(=O)N)OC4=CC=C(C=C4)Cl
Method in brief: as §1

[4] = compound: C1=CC2=C(C=CC(=C2)/C=C\3/C(=O)NC(=NCC4=CC=CS4)S3)N=C1
Method in brief: as §1

[5] = compound: C1=CC2=NC=CN=C2C=C1/C=C/3\C(=O)NC(=O)S3
Method in brief: as §1

[6] = compound: C1=CC=C(C=C1)C2=NC(=C(N2)C3=CC=NC=C3)C4=CC(=C(C=C4)Cl)O
Method in brief: as §1

[7] = compound: C1=CC=C2C(=C1)C3=NNC4=CC=CC(=C43)C2=O
Method in brief: as §1

[8] = compound: C1CCN(C1)C(=O)NC2=CC=CC(=C2)NC3=NC=C(C(=N3)NCCC4=CN=CN4)Br
Method in brief: as §1

[9] = compound: C1CN(CCC1(CC2=CC=C(C=C2)Cl)N)C3=NC=NC4=C3C=CN4
Method in brief: as §1

Measured: log2 fold change

CLCN7 (UniProt P51798)
inactive: erlotinib 0.079 | [1] 0.047 | [2] 0.075 | [3] -0.008 | [4] 0.023 | [5] 0.063 | [6] 0.076 | [7] -0.05 | [8] 0.016 | [9] 0.001

CNOT1 (UniProt A5YKK6)
inactive: erlotinib 0.013 | [1] 0.102 | [2] -0.003 | [3] -0.007 | [4] 0.035 | [5] 0.001 | [6] 0.014 | [7] -0.004 | [8] -0.009 | [9] -0.008

CPQ (UniProt Q9Y646)
inactive: erlotinib 0.013 | [1] 0.002 | [2] 0.051 | [3] 0 | [4] 0.05 | [5] 0.004 | [6] 0.07 | [7] 0 | [8] -0.027 | [9] 0.125

CLUH (UniProt O75153)
inactive: erlotinib 0.08 | [1] 0 | [2] 0.318 | [3] -0.042 | [4] 0.137 | [6] 0.03 | [7] 0.058 | [8] -0.043 | [9] -0.027
active: [5] 0.324

CPSF6 isoform 2 (UniProt Q16630)
inactive: erlotinib 0.023 | [1] 0.079 | [2] -0.072 | [3] 0.122 | [4] -0.04 | [5] -0.026 | [6] -0.002 | [7] -0.016 | [8] -0.021 | [9] -0.135

COX20 isoform 2 (UniProt Q5RI15)
UniProt Q5RI15, sequence (Q5RI15 whole entry, looked up): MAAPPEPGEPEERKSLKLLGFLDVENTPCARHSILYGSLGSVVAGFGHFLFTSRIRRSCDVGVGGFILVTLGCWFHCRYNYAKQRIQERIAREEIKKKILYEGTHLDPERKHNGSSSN
inactive: erlotinib 0.037 | [1] 0.013 | [2] 0.072 | [3] 0.008 | [4] 0.057 | [5] 0.016 | [6] -0.092 | [7] -0.061 | [8] 0 | [9] 0.03

CSNK2A1 (UniProt P68400)
UniProt P68400, sequence (P68400 whole entry, looked up): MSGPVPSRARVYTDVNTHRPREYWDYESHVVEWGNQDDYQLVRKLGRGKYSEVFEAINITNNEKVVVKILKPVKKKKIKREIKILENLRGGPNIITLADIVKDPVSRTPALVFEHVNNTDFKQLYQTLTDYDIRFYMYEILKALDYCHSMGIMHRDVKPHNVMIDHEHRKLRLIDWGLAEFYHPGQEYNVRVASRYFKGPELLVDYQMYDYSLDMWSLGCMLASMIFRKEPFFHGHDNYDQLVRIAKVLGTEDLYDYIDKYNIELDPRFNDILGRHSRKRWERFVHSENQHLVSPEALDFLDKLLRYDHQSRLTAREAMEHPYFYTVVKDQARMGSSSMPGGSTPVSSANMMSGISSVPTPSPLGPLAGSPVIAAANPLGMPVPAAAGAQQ
active: [5] 0.296
inactive: erlotinib -0.03 | [1] -0.011 | [2] 0.006 | [3] 0.024 | [4] 0.139 | [6] -0.041 | [7] 0.094 | [8] -0.003 | [9] -0.013

CAB39L (UniProt Q9H9S4)
UniProt Q9H9S4, sequence (Q9H9S4 whole entry, looked up): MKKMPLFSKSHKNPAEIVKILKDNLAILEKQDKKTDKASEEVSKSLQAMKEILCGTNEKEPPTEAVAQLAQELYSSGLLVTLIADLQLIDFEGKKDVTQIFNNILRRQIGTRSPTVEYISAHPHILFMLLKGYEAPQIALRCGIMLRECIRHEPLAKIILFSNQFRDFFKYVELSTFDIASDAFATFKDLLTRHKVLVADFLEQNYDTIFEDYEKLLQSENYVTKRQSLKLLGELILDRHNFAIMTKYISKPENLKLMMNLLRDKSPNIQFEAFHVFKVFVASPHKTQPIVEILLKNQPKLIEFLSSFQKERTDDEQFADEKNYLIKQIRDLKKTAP
inactive: erlotinib -0.026 | [1] -0.001 | [2] -0.088 | [3] 0.065 | [4] 0.042 | [5] 0.015 | [6] 0.007 | [7] -0.117 | [8] -0.068 | [9] -0.306

COPS4 (UniProt Q9BT78)
inactive: erlotinib -0.002 | [1] 0.061 | [2] 0.13 | [3] -0.004 | [4] 0.036 | [5] -0.006 | [6] 0.054 | [7] 0.024 | [8] -0.009 | [9] -0.002

CCNH (UniProt P51946)
inactive: erlotinib -0.022 | [1] 0.021 | [2] 0.034 | [3] -0.016 | [4] -0.045 | [5] 0.031 | [6] 0.022 | [7] -0.004 | [8] -0.011 | [9] -0.015

CCDC59 (UniProt Q9P031)
inactive: erlotinib -0.118 | [1] -0.127 | [2] -0.192 | [3] 0.071 | [4] -0.136 | [5] -0.014 | [6] -0.091 | [7] 0.069 | [8] 0.054 | [9] -0.027

CAD (UniProt P27708)
inactive: erlotinib -0.083 | [1] 0.042 | [2] -0.014 | [3] -0.003 | [4] 0.125 | [5] -0.011 | [6] 0.057 | [7] -0.063 | [8] 0.013 | [9] 0.046

CEPT1 (UniProt Q9Y6K0)
inactive: erlotinib 0.099 | [1] 0.034 | [2] 0.016 | [3] 0.107 | [4] 0.037 | [5] 0.047 | [6] 0.011 | [7] 0.071 | [8] 0.007 | [9] -0.074

COA6 isoform 2 (UniProt Q5JTJ3)
inactive: erlotinib 0.012 | [1] 0.022 | [2] 0.045 | [3] 0.007 | [4] 0.023 | [5] 0.062 | [6] -0.053 | [7] -0.108 | [8] 0.047 | [9] 0.02

CLINT1 isoform 3 (UniProt Q14677)
UniProt Q14677, sequence (Q14677 whole entry, looked up): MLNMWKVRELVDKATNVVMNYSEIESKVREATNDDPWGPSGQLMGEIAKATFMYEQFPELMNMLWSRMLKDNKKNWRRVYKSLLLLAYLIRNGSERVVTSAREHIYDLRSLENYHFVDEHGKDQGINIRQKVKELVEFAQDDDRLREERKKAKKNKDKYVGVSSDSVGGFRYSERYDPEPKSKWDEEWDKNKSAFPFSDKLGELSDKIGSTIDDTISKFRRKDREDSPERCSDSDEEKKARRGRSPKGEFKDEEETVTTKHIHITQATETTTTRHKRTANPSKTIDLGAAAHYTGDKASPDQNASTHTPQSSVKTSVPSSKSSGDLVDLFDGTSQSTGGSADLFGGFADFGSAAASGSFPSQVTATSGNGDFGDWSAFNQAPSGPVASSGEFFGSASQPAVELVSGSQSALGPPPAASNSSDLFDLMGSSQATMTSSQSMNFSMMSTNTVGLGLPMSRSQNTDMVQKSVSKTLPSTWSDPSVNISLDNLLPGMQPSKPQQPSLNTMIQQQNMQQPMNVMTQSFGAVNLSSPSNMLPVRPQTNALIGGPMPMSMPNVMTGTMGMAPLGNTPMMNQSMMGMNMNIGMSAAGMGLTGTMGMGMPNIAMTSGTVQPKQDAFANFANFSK
inactive: erlotinib 0.016 | [1] -0.134 | [2] -0.097 | [3] -0.036 | [4] 0.026 | [5] 0.05 | [6] -0.03 | [7] -0.042 | [8] -0.044 | [9] 0.042

CBS (UniProt P35520)
inactive: erlotinib 0.014 | [1] -0.031 | [2] 0.039 | [3] -0.014 | [4] -0.026 | [5] 0.013 | [6] -0.03 | [7] 0.052 | [8] 0.025 | [9] 0.042

CSTF2 (UniProt P33240)
UniProt P33240, sequence (P33240 whole entry, looked up): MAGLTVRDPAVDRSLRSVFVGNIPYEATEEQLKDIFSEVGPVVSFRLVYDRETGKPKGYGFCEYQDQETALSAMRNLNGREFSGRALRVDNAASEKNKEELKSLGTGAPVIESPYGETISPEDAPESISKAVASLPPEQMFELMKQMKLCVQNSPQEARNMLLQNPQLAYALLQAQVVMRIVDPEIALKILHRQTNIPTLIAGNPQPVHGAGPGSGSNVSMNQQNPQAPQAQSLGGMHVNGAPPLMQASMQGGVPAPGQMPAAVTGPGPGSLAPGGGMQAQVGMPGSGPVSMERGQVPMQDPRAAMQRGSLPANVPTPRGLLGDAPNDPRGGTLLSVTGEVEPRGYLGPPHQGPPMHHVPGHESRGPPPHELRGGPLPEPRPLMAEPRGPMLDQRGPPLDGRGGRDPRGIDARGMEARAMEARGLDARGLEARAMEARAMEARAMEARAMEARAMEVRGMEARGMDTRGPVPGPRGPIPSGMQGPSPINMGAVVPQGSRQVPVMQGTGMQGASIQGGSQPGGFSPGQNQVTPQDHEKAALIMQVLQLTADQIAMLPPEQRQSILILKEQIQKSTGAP
inactive: erlotinib 0.032 | [1] -0.002 | [2] -0.011 | [3] 0.017 | [4] 0.017 | [5] 0.051 | [6] -0.076 | [7] 0.023 | [8] 0.033 | [9] -0.061

CDK16 isoform 2 (UniProt Q00536)
inactive: erlotinib -0.072 | [1] -0.025 | [2] -0.023 | [3] -0.07 | [4] 0.043 | [5] -0.016 | [6] -0.024 | [7] 0.121 | [8] 0.139 | [9] -0.029

CTBS (UniProt Q01459)
UniProt Q01459, sequence (Q01459 whole entry, looked up): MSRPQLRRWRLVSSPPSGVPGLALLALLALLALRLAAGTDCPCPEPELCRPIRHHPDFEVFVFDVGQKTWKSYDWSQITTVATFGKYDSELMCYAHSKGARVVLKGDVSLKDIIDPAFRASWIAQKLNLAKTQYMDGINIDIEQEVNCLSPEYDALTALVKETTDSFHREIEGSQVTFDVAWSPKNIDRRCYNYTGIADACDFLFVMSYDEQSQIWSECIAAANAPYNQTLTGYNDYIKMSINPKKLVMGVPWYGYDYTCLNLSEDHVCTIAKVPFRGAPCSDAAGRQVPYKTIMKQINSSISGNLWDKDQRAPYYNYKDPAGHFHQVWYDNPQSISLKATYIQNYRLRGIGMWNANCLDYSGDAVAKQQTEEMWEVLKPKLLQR
inactive: erlotinib 0.037 | [1] -0.008 | [2] -0.1 | [3] -0.023 | [4] 0.039 | [5] 0.013 | [6] -0.089 | [7] -0.002 | [8] -0.083 | [9] 0.048

CRTC1 isoform 2 (UniProt Q6UUV9)
inactive: erlotinib 0.007 | [1] 0.07 | [2] -0.228 | [3] 0.068 | [4] 0.185 | [5] -0.052 | [6] -0.229 | [7] -0.051 | [8] -0.053 | [9] 0.021

C9orf72 (UniProt Q96LT7)
UniProt Q96LT7, sequence (Q96LT7 whole entry, looked up): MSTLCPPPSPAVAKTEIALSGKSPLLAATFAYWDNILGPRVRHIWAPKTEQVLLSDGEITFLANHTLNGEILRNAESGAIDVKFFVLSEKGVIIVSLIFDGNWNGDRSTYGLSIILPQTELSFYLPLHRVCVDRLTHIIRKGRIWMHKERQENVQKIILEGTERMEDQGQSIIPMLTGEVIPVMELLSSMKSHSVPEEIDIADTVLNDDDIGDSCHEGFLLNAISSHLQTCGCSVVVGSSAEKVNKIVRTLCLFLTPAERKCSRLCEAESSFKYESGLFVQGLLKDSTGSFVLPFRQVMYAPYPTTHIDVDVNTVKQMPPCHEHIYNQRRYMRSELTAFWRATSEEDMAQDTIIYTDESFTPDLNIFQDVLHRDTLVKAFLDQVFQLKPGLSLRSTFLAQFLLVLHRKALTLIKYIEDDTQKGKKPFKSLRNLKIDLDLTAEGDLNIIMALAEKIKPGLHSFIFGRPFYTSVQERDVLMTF
inactive: erlotinib 0.095 | [1] 0.021 | [2] 0.02 | [3] -0.012 | [4] -0.068 | [5] -0.068 | [6] -0.086 | [7] -0.057 | [8] -0.205 | [9] 0.211

CBR1 (UniProt P16152)
inactive: erlotinib 0.011 | [1] 0.066 | [2] 0.115 | [3] 0.008 | [4] -0.009 | [5] 0.028 | [6] 0.186 | [7] -0.038 | [8] -0.027 | [9] 0.057

CETN2 (UniProt P41208)
inactive: erlotinib 0.121 | [1] -0.015 | [2] -0.002 | [3] 0.017 | [4] -0.058 | [5] 0.03 | [6] -0.058 | [7] -0.113 | [8] 0.039 | [9] 0.049

CASC3 (UniProt O15234)
inactive: erlotinib -0.084 | [1] -0.166 | [2] -0.066 | [3] 0.068 | [4] 0 | [5] -0.047 | [6] 0.023 | [7] -0.29 | [8] 0.089 | [9] 0.022

CORO2A (UniProt Q92828)
UniProt Q92828, sequence (Q92828 whole entry, looked up): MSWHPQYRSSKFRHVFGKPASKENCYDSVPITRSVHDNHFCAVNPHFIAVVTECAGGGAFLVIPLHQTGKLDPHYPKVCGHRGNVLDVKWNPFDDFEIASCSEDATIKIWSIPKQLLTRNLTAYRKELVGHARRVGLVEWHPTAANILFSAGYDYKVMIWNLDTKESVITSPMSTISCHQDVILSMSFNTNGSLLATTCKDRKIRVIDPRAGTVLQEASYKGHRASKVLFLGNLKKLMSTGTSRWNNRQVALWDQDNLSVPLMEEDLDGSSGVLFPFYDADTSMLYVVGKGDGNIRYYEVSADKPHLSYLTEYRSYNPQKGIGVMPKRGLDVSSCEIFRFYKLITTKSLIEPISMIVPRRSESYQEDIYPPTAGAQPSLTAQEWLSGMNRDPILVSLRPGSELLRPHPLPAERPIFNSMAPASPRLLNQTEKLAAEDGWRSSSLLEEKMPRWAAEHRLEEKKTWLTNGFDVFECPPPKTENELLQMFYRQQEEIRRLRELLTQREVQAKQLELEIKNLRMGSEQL
inactive: erlotinib -0.035 | [1] 0.064 | [3] -0.011 | [4] -0.001 | [5] 0.127 | [6] 0.138 | [7] -0.042 | [8] 0.034 | [9] 0.031

CLN5 (UniProt O75503)
inactive: erlotinib 0.146 | [1] -0.049 | [2] 0.063 | [3] 0.103 | [4] 0.023 | [5] 0.016 | [7] 0.15 | [8] -0.02 | [9] -0.285

COX5B (UniProt P10606)
UniProt P10606, sequence (P10606 whole entry, looked up): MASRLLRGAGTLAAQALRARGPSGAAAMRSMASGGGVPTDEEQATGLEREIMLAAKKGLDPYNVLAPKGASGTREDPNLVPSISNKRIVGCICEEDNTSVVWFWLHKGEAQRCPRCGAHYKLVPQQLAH
inactive: erlotinib -0.068 | [1] 0.062 | [2] 0.16 | [3] -0.041 | [4] 0.032 | [5] 0.03 | [6] 0.114 | [7] -0.023 | [8] -0.067 | [9] -0.003

CDCA2 (UniProt Q69YH5)
UniProt Q69YH5, sequence (Q69YH5 whole entry, looked up): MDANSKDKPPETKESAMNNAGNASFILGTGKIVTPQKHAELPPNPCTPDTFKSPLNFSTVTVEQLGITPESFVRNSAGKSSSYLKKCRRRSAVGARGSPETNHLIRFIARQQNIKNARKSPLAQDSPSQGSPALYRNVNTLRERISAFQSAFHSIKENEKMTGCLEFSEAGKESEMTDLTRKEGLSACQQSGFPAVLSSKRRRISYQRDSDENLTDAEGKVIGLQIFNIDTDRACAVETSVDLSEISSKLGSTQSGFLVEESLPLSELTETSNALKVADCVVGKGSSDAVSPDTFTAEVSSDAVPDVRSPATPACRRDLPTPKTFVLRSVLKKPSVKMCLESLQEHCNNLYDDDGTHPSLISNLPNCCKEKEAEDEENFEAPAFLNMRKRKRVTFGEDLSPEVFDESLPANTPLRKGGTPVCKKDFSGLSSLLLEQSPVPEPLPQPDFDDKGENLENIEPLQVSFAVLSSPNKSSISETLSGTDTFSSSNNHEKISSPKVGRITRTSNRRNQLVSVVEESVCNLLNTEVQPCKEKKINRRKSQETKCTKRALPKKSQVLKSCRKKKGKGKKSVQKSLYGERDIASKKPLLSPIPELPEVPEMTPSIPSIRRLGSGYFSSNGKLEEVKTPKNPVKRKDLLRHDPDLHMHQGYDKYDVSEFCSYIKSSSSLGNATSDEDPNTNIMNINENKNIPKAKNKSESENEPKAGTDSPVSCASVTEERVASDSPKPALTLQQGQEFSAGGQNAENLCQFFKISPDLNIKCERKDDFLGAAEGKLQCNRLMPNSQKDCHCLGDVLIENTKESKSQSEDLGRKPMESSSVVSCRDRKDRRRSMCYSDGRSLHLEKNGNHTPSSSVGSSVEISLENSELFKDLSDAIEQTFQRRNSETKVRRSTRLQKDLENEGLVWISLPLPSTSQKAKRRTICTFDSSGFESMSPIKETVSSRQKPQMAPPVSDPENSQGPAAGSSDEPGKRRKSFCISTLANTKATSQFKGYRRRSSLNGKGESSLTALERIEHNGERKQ
inactive: [1] -0.46 | [2] 0.043 | [3] -0.333 | [4] 0.048 | [6] -0.002 | [7] -0.033 | [8] -0.082 | [9] 0.256
active: erlotinib 0.519

CNN3 (UniProt Q15417)
UniProt Q15417, sequence (Q15417 whole entry, looked up): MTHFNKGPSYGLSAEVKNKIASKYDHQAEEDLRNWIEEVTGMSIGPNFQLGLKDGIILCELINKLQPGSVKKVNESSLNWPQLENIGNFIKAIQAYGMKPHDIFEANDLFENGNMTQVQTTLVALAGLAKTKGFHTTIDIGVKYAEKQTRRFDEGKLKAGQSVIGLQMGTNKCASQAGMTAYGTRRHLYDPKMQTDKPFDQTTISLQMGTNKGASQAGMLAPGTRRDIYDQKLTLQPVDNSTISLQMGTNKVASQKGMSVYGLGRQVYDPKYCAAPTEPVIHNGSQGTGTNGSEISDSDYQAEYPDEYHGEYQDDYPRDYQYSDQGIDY
inactive: erlotinib 0.013 | [1] 0.158 | [2] 0.064 | [3] -0.088 | [4] 0.054 | [5] 0.056 | [7] 0.016 | [8] 0.041 | [9] -0.116

CREB3L2 (UniProt Q70SY1)
inactive: erlotinib 0.424 | [1] 0.104 | [2] 0.057 | [3] -0.264 | [4] 0.113 | [5] -0.174 | [6] -0.1 | [7] -0.045 | [8] -0.206 | [9] 0.173
